About 79,000 compounds went through this panel and 15% of them were active in at least one assay; those are over-represented in the sample as a whole. Active and inactive are the calls of the source. Rule as the data show it: active = growth inhibition above about 70%; inactive = the rest.
Experiments:
[1] = NCI Yeast Anticancer Drug Screen. Data for the rad52 strain (AID 147);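 also: 0% = growth of vehicle-treated control cultures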; details: S. cerevisiae rad52 mutant growth inhibition, stronger effect = higher value
In short: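 Measured: yeast growth inhibition. System: strain with a defined DNA damage repair alteration. Reference: vehicle-treated control cultures.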

[2] = NCI Yeast Anticancer Drug Screen. Data for the wt1 strain (AID 149);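 also: 0% = growth of vehicle-treated wt1 cultures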; details: S. cerevisiae wt1 strain (SPY 50644) growth inhibition, stronger effect = higher value
In short: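 The wt1 strain was treated with compounds, and growth was compared with vehicle-treated cultures to give inhibition.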

[3] = NCI Yeast Anticancer Drug Screen. Data for the rad50EPP+ strain (AID 151);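 also: 0% = growth of vehicle-treated control cultures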; details: S. cerevisiae rad50 mutant strain, stronger effect = higher value
In short: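 One strain with a rad50 alteration (rad50EPP+) was compound-treated, its growth then compared to that of vehicle controls.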

[4] = NCI Yeast Anticancer Drug Screen. Data for the mgt1 strain (AID 153); details: S. cerevisiae mgt1 mutant growth inhibition, stronger effect = higher value
In short: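 After exposure of the mgt1 yeast mutant to compound, growth was measured and reported as inhibition compared with vehicle controls.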

[5] = NCI Yeast Anticancer Drug Screen. Data for the rad50 strain (AID 155);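 also: 0% = growth of vehicle-only cultures of the same strain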; details: S. cerevisiae rad50 strain growth inhibition, stronger effect = higher value
In short: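 Cells are treated with compound, grown, and their growth is then scored against vehicle-only cultures of the same repair-deficient yeast strain.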

[6] = NCI Yeast Anticancer Drug Screen. Data for the mec2-1 strain (AID 157); details: S. cerevisiae mec2-1 strain, stronger effect = higher value
In short: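 Test agents were screened against the mec2-1 yeast strain, with defined DNA repair or cell cycle alteration. Growth was scored as inhibition against vehicle-only controls.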

[7] = NCI Yeast Anticancer Drug Screen. Data for the rad14 strain (AID 159);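 also: 0% = growth of vehicle-treated control cultures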; details: S. cerevisiae rad14 strain growth inhibition, stronger effect = higher value
In short: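 Readout: yeast growth inhibition, referenced to vehicle-only cultures. Strain bears a defined alteration in DNA damage repair.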

[8] = NCI Yeast Anticancer Drug Screen. Data for the sgs1 mgt1 strain (AID 161);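 also: 0% = growth of cultures given vehicle only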; details: S. cerevisiae sgs1 mgt1 strain, stronger effect = higher value
In short: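 Read-out: growth inhibition vs vehicle controls. Cells: mutant yeast strain deficient in DNA damage repair.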

[9] = NCI Yeast Anticancer Drug Screen. Data for the CLN2oe strain (AID 163);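 also: 0% = growth of vehicle-only control cultures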; details: S. cerevisiae CLN2oe strain, stronger effect = higher value
In short: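 Here, growth inhibition in a cell-cycle-altered yeast strain after compound exposure was quantified against vehicle control growth.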

[10] = NCI Yeast Anticancer Drug Screen. Data for the cln2 rad14 strain (AID 165);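 also: 0% = growth equal to vehicle treated cultures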; details: S. cerevisiae cln2 rad14 strain, stronger effect = higher value
In short: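 Growth of compound-exposed yeast (cln2 rad14 genotype) measured and expressed as inhibition relative to vehicle.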

[11] = NCI Yeast Anticancer Drug Screen. Data for the bub3 strain (AID 167); details: S. cerevisiae bub3 mutant strain, stronger effect = higher value
In short: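 Part of a panel of yeast mutants defective in DNA damage repair or cell cycle regulation. Each strain is grown with compound, and inhibition is calculated relative to solvent-treated cultures.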

[12] = NCI Yeast Anticancer Drug Screen. Data for the wt2 strain (AID 169);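 also: 0% = growth of vehicle-treated yeast cultures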; details: S. cerevisiae wt2 strain growth inhibition, stronger effect = higher value
In short: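 Genetically defined yeast strains from a DNA-repair/cell-cycle panel were used. Compound-exposed yeast growth was measured, and the inhibition was calculated relative to vehicle treatment.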

[13] = NCI Yeast Anticancer Drug Screen. Data for the mlh1 strain (AID 171);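 also: 0% = growth of vehicle-treated control cultures of the same strain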; details: S. cerevisiae mlh1 strain growth inhibition, stronger effect = higher value
In short: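 Here the genetically defined yeast mutant is grown with each compound, and the extent to which its growth falls below that of vehicle-exposed cells is reported.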

[14] = NCI Yeast Anticancer Drug Screen. Data for the sgs1 strain (AID 173);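 also: 0% = growth of vehicle-only control cultures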; details: S. cerevisiae sgs1 mutant, stronger effect = higher value
In short: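 Relative growth inhibition, referenced to vehicle, was determined in a yeast strain with a defined alteration affecting DNA damage repair or cell cycle control after compound exposure.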

[15] = NCI Yeast Anticancer Drug Screen. Data for the mlh1 rad18 strain (AID 175); details: S. cerevisiae mlh1 rad18 strain growth inhibition, stronger effect = higher value
In short: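 In this whole-cell yeast screen, a strain with altered DNA damage repair is challenged with compound, and its growth is measured against matched vehicle-treated controls.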

[16] = NCI Yeast Anticancer Drug Screen. Data for the rad18 strain (AID 177); details: S. cerevisiae rad18 mutant growth inhibition, stronger effect = higher value
In short: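 Screen uses a yeast strain with a defined lesion in DNA damage repair; compound effect is read as loss of growth compared to untreated vehicle cultures.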

[17] = at 5.0 µM (retest, dose inferred, filed as 0.5)
[18] = at 50.0 µM (retest, dose inferred, filed as 5.0)

Measured: growth inhibition

CCC1(OC(=O)CN2CCN(CCO)CC2)C(=O)OCc2c1cc1n(c2=O)Cc2cc3ccccc3nc2-1 (stereo unspecified)
active: [1]; at 11.0 µM 70% | [1]; at 33.0 µM 89% | [1]; at 100.0 µM 93% | [3]; at 100.0 µM 82% | [5]; at 11.0 µM 74% | [5]; at 33.0 µM 88% | [5]; [18] 83% | [5]; at 100.0 µM 92% | [15]; at 50.0 µM 78.3%
inactive: [1]; at 1.2 µM 35% | [1]; at 3.7 µM 49% | [2]; at 1.2 µM 9% | [2]; at 3.7 µM 15% | [2]; at 11.0 µM 24% | [2]; at 33.0 µM 13% | [2]; at 100.0 µM 7% | [3]; at 1.2 µM 16% | [3]; at 3.7 µM 17% | [3]; at 11.0 µM 42% | [3]; at 33.0 µM 60% | [4]; at 1.2 µM -18% | [4]; at 3.7 µM -20% | [4]; at 11.0 µM -19% | [4]; at 33.0 µM -23% | [4]; at 100.0 µM -45% | [5]; at 1.2 µM 18% | [5]; at 3.7 µM 57% | [5]; [17] 4% | [5]; at 50.0 µM 17.9% | [6]; at 1.2 µM -23% | [6]; at 3.7 µM -19% | [6]; [17] 4% | [6]; at 11.0 µM -12% | [6]; at 33.0 µM -21% | [6]; [18] -2% | [6]; at 50.0 µM 20.1% | [6]; at 100.0 µM 29% | [7]; at 1.2 µM -13% | [7]; at 3.7 µM -4% | [7]; at 11.0 µM -25% | [7]; at 33.0 µM -14% | [7]; at 100.0 µM -20% | [8]; [17] -8% | [8]; [18] -10% | [8]; at 50.0 µM 3.05% | [9]; at 1.2 µM 3% | [9]; at 3.7 µM 5% | [9]; at 11.0 µM 2% | [9]; at 33.0 µM -23% | [9]; at 100.0 µM -3% | [10]; [17] 20% | [10]; [18] 17% | [10]; at 50.0 µM 8.9% | [11]; at 1.2 µM -4% | [11]; at 3.7 µM 1% | [11]; [17] 0% | [11]; at 11.0 µM -10% | [11]; at 33.0 µM -14% | [11]; [18] 3% | [11]; at 50.0 µM -21.4% | [11]; at 100.0 µM -30% | [12]; at 1.2 µM 11% | [12]; at 3.7 µM 9% | [12]; at 11.0 µM 14% | [12]; at 33.0 µM 5% | [12]; at 100.0 µM -4% | [13]; at 1.2 µM 1% | [13]; at 3.7 µM -5% | [13]; at 11.0 µM -12% | [13]; at 33.0 µM -20% | [13]; at 100.0 µM -13% | [14]; at 1.2 µM 30% | [14]; at 3.7 µM 21% | [14]; at 11.0 µM 26% | [14]; at 33.0 µM 21% | [14]; at 100.0 µM 24% | [15]; [17] -8% | [15]; [18] -1% | [16]; at 1.2 µM 9% | [16]; at 3.7 µM 19% | [16]; at 11.0 µM 6% | [16]; at 33.0 µM 6% | [16]; at 100.0 µM 1%

CCCCOC(=O)Nc1ccc(C)c(NC(=O)OCCCC)c1
inactive: [1]; at 1.2 µM -4% | [1]; at 3.7 µM -1% | [1]; at 11.0 µM 15% | [1]; at 33.0 µM 26% | [1]; at 100.0 µM 34% | [2]; at 1.2 µM -6% | [2]; at 3.7 µM -2% | [2]; at 11.0 µM -7% | [2]; at 33.0 µM 46% | [2]; at 100.0 µM 12% | [3]; at 1.2 µM 2% | [3]; at 3.7 µM 5% | [3]; at 11.0 µM 27% | [3]; at 33.0 µM 36% | [3]; at 100.0 µM 44% | [4]; at 1.2 µM -9% | [4]; at 3.7 µM -8% | [4]; at 11.0 µM -4% | [4]; at 33.0 µM 8% | [4]; at 100.0 µM 18% | [5]; at 1.2 µM -5% | [5]; at 3.7 µM -3% | [5]; [17] 3% | [5]; at 11.0 µM 9% | [5]; at 33.0 µM 19% | [5]; at 100.0 µM 42% | [6]; at 1.2 µM -6% | [6]; at 3.7 µM -11% | [6]; [17] -2% | [6]; at 11.0 µM -6% | [6]; at 33.0 µM 7% | [6]; [18] 69% | [6]; at 100.0 µM 22% | [7]; at 1.2 µM -3% | [7]; at 3.7 µM -3% | [7]; at 11.0 µM 2% | [7]; at 33.0 µM 11% | [7]; at 100.0 µM 15% | [8]; [17] 1% | [9]; at 1.2 µM -11% | [9]; at 3.7 µM -19% | [9]; at 11.0 µM 11% | [9]; at 33.0 µM 31% | [9]; at 100.0 µM 38% | [10]; [17] -4% | [11]; at 1.2 µM -8% | [11]; at 3.7 µM -9% | [11]; [17] -2% | [11]; at 11.0 µM -8% | [11]; at 33.0 µM 3% | [11]; at 100.0 µM 8% | [12]; at 1.2 µM -4% | [12]; at 3.7 µM -4% | [12]; at 11.0 µM 6% | [12]; at 33.0 µM 52% | [12]; at 100.0 µM 29% | [13]; at 1.2 µM -8% | [13]; at 3.7 µM -6% | [13]; at 11.0 µM 1% | [13]; at 33.0 µM 17% | [13]; at 100.0 µM 36% | [14]; at 1.2 µM -4% | [14]; at 3.7 µM -5% | [14]; at 11.0 µM 8% | [14]; at 33.0 µM 47% | [15]; [17] -1% | [16]; at 1.2 µM -5% | [16]; at 3.7 µM -8% | [16]; at 11.0 µM 12% | [16]; at 33.0 µM 31% | [16]; at 100.0 µM 50%
active: [5]; [18] 78% | [5]; at 50.0 µM 89.9% | [6]; at 50.0 µM 94.3% | [8]; [18] 82% | [8]; at 50.0 µM 88.6% | [10]; [18] 79% | [10]; at 50.0 µM 91.9% | [11]; [18] 72% | [11]; at 50.0 µM 94.5% | [14]; at 100.0 µM 72% | [15]; [18] 84% | [15]; at 50.0 µM 94.5%

Source: PubChem BioAssay (NCI)
